This passage reports outcome results from PubChem BioAssay (EPA / NIEHS).

Active and inactive are the calls of the source. The calls were made as follows: active = hit-call score of the fitted dose curve at least 0.9, where 1 is the maximum; inactive = score below 0.9.

The nature of this assay: CCTE_Shafer_MEA_acute_per_network_burst_electrodes_number_mean: CCTE's Neural Acute Assay for Mean Number of Electrodes in a Network Burst, Shafer Lab (AID 2284021).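 Also: curves fitted for decreases only so hits reduce electrodes per burst.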 The method, then:
CCTE_Shafer_MEA_acute assay is conducted using Axion Biosystems 48 well microelectrode array (MEA) plates and Maestro recording system. Each well of the MEA plate contains a grid of 16 microelectrodes embedded in the culture surface. Electrically active cells, such as neurons, can be cultured over the electrodes, and electrical activity in these cells can be recorded extracellularly. The spontaneous firing of neurons is captured from each electrode on a microsecond timescale providing both temporally and spatially precise data. […] The CCTE_Shafer_MEA_acute assay uses primary cultures of rat cortical neurons. As these cultures mature over time, neural networks develop functional activity and form cohesive networks in which electrical activity can be highly coordinated. Baseline 40-minute recordings are made on days post-plating 13 or 15, followed by a secondary 40-minute recording after chemical exposure.CCTE_Shafer_MEA_acute_per_network_burst_electrodes_number_mean is a component of the CCTE_Shafer_MEA_acute assay. It measures the average number of electrodes with activity during a network burst (a temporally-clustered group of action potential firing across multiple electrodes) in a recording in a microelectrode array (MEA) using Axion Biosystems Maestro 768 channel amplifier with the AxIS adaptive spike detector. The recordings before and after chemical treatment are used to calculate a percent change in the mean number of electrodes participating in network bursts in each well.Data from the assay component CCTE_Shafer_MEA_acute_per_network_burst_electrodes_number_mean was analyzed into 1 assay endpoint. This assay endpoint, CCTE_Shafer_MEA_acute_per_network_burst_electrodes_number_mean, was analyzed in the negative analysis fitting direction relative to DMSO as the negative control and baseline of activity. Using a type of functional reporter, gain or loss-of-signal activity can be used to understand electrical activity.
Spontaneous activity in the cortical cultures was recorded using an Axion Biosystems Maestro 768 channel amplifier and Axion Integrated Studios (AxIS) v1.8 (or later) software. The amplifier recorded from all channels simultaneously (gain = 1200 x; sampling rate = 12.5 kHz/channel): raw signals were filtered with a Butterworth band-pass filter (300-5000 Hz), which filters out slower local field potentials leaving only fast potentials, i.e., "spikes", arising from extracellular currents associated with action potentials (Pine 2006; Wheeler and Nam 2011). On-line spike detection of filtered signals was conducted with the AxIS adaptive spike detector, using a threshold of 8x the root mean squared (rms) noise on each channel. Any electrodes with rms noise levels greater than 5 uV were grounded (e.g., no data were recorded). Once grounded, an electrode was grounded for the duration of the experiment. All recordings were conducted at 37 C. Wells were deemed usable if on the day of the exposure >/= 10 electrodes were active (defined as >/= 5 spikes/min). On DIV 13 or 15, a minimum of three wells from one cortical culture preparation were treated with each compound (0.03-40 uM). Prior to recording baseline activity, each mwMEA plate was placed in the Maestro at 37 C and allowed to sit for 20 min while firing rates stabilized. Baseline activity (40 min) was recorded before the addition of each compound. An additional 40 min of spontaneous activity was recorded in the presence of each compound. Changes in network parameters relative to baseline were assessed following compound treatment.
`CC(C)CCCC(C)(C)O`: the call was inactive. Then `CCCCN(CCO)CCO`, with “inactive”. As for `N[C@@H](CCC(=O)O)C(=O)O`, the entry is “inactive”; as for `CCCCOCCOCCO`, “inactive”. For the molecule `O=C(c1ccc(OCCN2CCCCC2)cc1)c1c(-c2ccc(O)cc2)sc2cc(O)ccc12`, the molecule was called inactive. Then `c1ccc(OCCOc2ccccc2)cc1`, with “inactive”; and `CCn1cc(C(=O)O)c(=O)c2ccc(C)nc21`, with “inactive”; and `CCCO[Si](OCCC)(OCCC)OCCC`, with “inactive”. As for `CC(C)(CO)CO`, the result was inactive. Turning to `CC(=O)c1ccc(C)cc1`, the outcome was inactive. Then `CC/C(=C(\c1ccccc1)c1ccc(OCCN(C)C)cc1)c1ccccc1`, with “inactive”.
